# From PubChem BioAssay
# BAZ2B block = qHTS Assay for Inhibitors of BAZ2B | AlphaScreen BAZ2B-H3K14Ac peptide displacement | Potency, µM (doses to about 114 µM), hits mostly inhibitors | hit rate 4.4% among 360,000; also: nearly all actives have a fitted effect of over 60% in size
#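 Inhibition is scored as reduced AlphaScreen emission. The BAZ2B/b-H3(5-23)K14Ac complex (50 nM each) in PBS pH 7.4, 0.01% Tween-20 meets compound (up to 110 uM) for 30 min at RT before bead addition.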
# CtBP-E1A blk = qHTS Assay for Inhibitors of the CtBP/E1A Interaction; CtBP / adenovirus E1A interaction (AlphaScreen); AlphaScreen GST-E1A/His-CtBP binding, 1536-well; active compounds read low; activity change, % (no concentration beside the values); hit rate 0.49% among 340,000; in the data active = activity change below about -65%; inconclusive = mostly about -30% to -63%
#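 Steps: dispense buffer (Tris pH 8.0, NaCl 300 mM, TCEP 1 mM, BSA, Tween 20); add 5X protein mix (GST-E1A, His-CtBP, 125 nM each); pin 23 nL compound; 2 h at 37 °C, dark; add 5X beads (50 ug/mL); 1 h; read.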
# Six1-Eya2 blk = qHTS Assay for Inhibitors of the Six1/Eya2 Interaction. AlphaScreen GST-Six1/His-Eya2 binding, biochemical; active compounds read low. AID 651725, 2012. Homeobox protein SIX1 (Homo sapiens) + Protein phosphatase EYA2 (Homo sapiens), …. hit rate 0.56% among 360,000. activity change, % (test concentration not listed); in the data active = activity change below about -65%; inconclusive = mostly about -30% to -63%
#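 AlphaScreen with GST-Six1 and His-Eya2 (5X mix: 250 nM and 500 nM), glutathione donor and nickel acceptor beads; buffer 50 mM Tris pH 8.0, 300 mM NaCl, 1 mM TCEP; 1 h at 37 C in the dark.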
# JMJD2A Tudor = qHTS Assay for Inhibitors of JMJD2A-Tudor Domain | Lysine-specific demethylase 4A (Homo sapiens), O75164 | hit rate 4.4% among 390,000 | AlphaScreen JMJD2A-Tudor / H3K4me3 peptide binding | Potency, µM (top dose mostly 114 µM), hits mostly inhibitors; also: nearly all actives have a fitted effect of over 50% in size
# HP1b binding inh = HTS for Inhibitors of HP1-beta Chromodomain Interactions with Methylated Histone Tails; AlphaScreen HP1-beta / biotin-H3K9me3 peptide binding; Potency, µM (highest dose often 114 µM), actives largely listed as inhibitors; hit rate 0.56% among 390,000; AID 540317, 2011; also: nearly all actives have a fitted effect of over 70% in size
# Target sequence (P83916 whole entry, looked up): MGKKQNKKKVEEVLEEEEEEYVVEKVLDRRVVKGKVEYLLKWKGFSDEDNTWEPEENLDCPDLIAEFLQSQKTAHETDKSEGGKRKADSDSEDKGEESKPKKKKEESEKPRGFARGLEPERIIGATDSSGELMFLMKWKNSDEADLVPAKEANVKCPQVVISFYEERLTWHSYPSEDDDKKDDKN
#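 AlphaScreen: HP1-beta (50 nM) preformed 30 min with biotin-H3(1-18)K9me3 peptide (50 nM) in PBS pH 7.4, 0.01% Tween-20. Compound added for 30 min at RT, then streptavidin donor/nickel chelate acceptor beads (10 ug/mL) for 30 min.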
# G9a inh = qHTS Assay for Inhibitors of Histone Lysine Methyltransferase G9a. Potency, µM (series often up to 102 µM), usual class: inhibitors. Histone-lysine N-methyltransferase EHMT2 (Homo sapiens), Q96KQ7. G9a H3K9 monomethylation, AlphaScreen, 2 h. hit rate 8.8% among 350,000; also: nearly all actives have a fitted effect of over 75% in size
# Target sequence (Q96KQ7 913-1193 limits assumed): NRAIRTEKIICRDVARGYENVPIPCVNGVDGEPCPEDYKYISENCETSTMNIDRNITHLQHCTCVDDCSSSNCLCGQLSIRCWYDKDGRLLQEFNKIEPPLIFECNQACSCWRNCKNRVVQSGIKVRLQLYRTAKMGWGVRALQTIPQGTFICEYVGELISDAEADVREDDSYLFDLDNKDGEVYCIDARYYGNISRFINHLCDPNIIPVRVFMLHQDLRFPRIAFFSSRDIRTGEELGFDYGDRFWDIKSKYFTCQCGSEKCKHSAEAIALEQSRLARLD
#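 Using a bead-based AlphaScreen, monomethylated H3K9 product from 2 h room-temperature reactions (G9a 20 nM, peptide 500 nM, SAM 20 uM) was detected with 0.5 ug/mL rabbit anti-H3K9me1 antibody.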
# Hits are given with their value; . = inactive; ? = inconclusive; / = no result given; ! = not confirmed by another sample; [ ] = remark or other dose. The list is not random: actives were taken first. Their share in the collection is about 10%. Unless noted, calls follow the shape of the dose curve; as a rule, active = well fitted inhibition curve with a large enough effect; inconclusive = small, poorly fitted or top-dose-only effect; inactive = no such curve, though single readings can be large or run the other way.
SMILES,BAZ2B block,CtBP-E1A blk,Six1-Eya2 blk,JMJD2A Tudor,HP1b binding inh,G9a inh
COc1ccc(C(=O)N2CCN(Cc3ccccc3)CC2)cc1[N+](=O)[O-],?,/,.,.,.,.
C/C(=N/NC(=O)c1ccccn1)c1ccc(O)cc1,50.1µM,.,.,?,.,/
CN(C)/C=C/C(=O)/C=C/c1cn(-c2ncc(C(F)(F)F)cc2Cl)c2ccccc12,.,.,.,.,.,10µM
COc1cccc(/C=N/NC(=O)c2c(C)nc3ccc(Cl)cn23)c1O,8.9µM,-94,-78,56µM,.,.
CC(C)Cc1nnc(NC(=O)CCC(=O)Nc2ccccc2)s1,.,.,.,.,.,.
Cc1c(C(=O)Nc2ccc(F)c(C(F)(F)F)c2)sc2nc(-c3ccccc3)cn12,.,/,/,.,.,.
COC(=O)C1=C(C)N(Cc2cccnc2)C(=O)/C1=C\c1cccs1,28µM,/,/,/,/,/
c1ccc(SCc2cn3cccnc3n2)nc1,.,.,.,.,.,.
COC(=O)c1cc(-c2ccccc2)sc1N,?,.,.,?,?,4.5µM
Cc1c(O)c(CN2CCCC2)cc2c3c(c(=O)oc12)CCC3,?,.,.,.,.,.
CCc1noc(C)c1C(=O)N1CCN(S(=O)(=O)c2ccc(C(C)=O)cc2)CC1,.,.,.,.,.,40µM
Cc1ccc(C)c2sc(N3CCN(C(=O)c4ccco4)CC3)nc12,.,/,/,.,.,?
CCCNC(=S)Nc1ccc(S(N)(=O)=O)cc1,.,.,.,.,.,.
O=C(Cc1cccc2ccccc12)N/N=C/c1ccc(Sc2cccc3cccnc23)o1,.,/,/,/,/,?
CCCC(=O)Nc1ccccc1NC(=O)c1cc(OC)c(OC)c(OC)c1,.,.,.,.,.,89µM
Cc1ccc(C(=O)NCC(=O)OC(C)C(=O)Nc2ccc(N(C)C)cc2)s1 (stereo unspecified),.,/,.,.,.,39.8µM
COc1ccccc1N1CCN(c2nc(C)nc3c2oc2ccccc23)CC1,50µM,?,.,45µM,.,40µM
CC1=C(C(=O)Nc2ccc(C)cc2C)C(c2ccc(O)cc2)n2nnnc2N1 (stereo unspecified),.,/,/,.,.,.
N#Cc1ccc(C(=O)NN2C(=O)NC3(CCCCC3)C2=O)cc1,.,.,.,.,.,56µM
CCOC(=O)C1=C(C)N(c2ccc(C)c(C)c2)C(=O)/C1=C\c1ccco1,32µM,.,.,32µM,.,35µM
COc1ccc(Nc2ncccc2C(=O)NCc2ccccc2)cc1,?,.,.,?,.,.[12.7 µM]
COc1ccc(-n2c(Cc3cccn3C)nnc2SCC(=O)Nc2nc(C)cs2)cc1,.,.,.,.,.,.
CC(O)CCC(=O)NCCNC(=O)CCC(C)O (stereo unspecified),.,.,.,28µM,.,.
COc1ccc(C(=O)CSc2nnc(CN3CCCCC3)n2-c2ccc(F)cc2)cc1,.,.,.,.,.,?
CC1(C)CCC2=C(O1)c1ccccc1C(=O)C2=O,/,/,/,/,/,14µM!
COC(=O)c1c(NC(=O)c2nc(SCc3cccc(C)c3)ncc2Cl)sc2c1CCCC2,.,/,/,.,.,.
CN(C)S(=O)(=O)c1cccc(C(=O)Nc2n[nH]c(C(F)(F)F)n2)c1,.,.,.,7.1µM,.,.
O=C(O)Cc1sc(Nc2cccc3ccccc23)nc1-c1ccc(Cl)cc1,?,.,.,.,.,25µM
COc1ccc(-n2c(Cc3cccn3C)nnc2SCC(=O)N2CCC(C)CC2)cc1,.,.,.,.,.,?
Cc1ccc(C2=NS(=O)(=O)N(C)C(C(=O)Nc3ccc(F)cc3F)=C2)cc1,.,.,.,?,.,71µM
